Measurements: publication PMC7862700, “An all-to-all approach to the identification of sequence-specific readers for epigenetic DNA modifications on cytosine”

Assays:
Test in all cases: DAPPL (digital affinity profiling via proximity ligation, sequencing); 10 mM Tris-HCl pH 7.5, 50 mM NaCl, 1 mM DTT, 4% glycerol, room temperature, 30 min; GST-TFs on glutathione beads, 16-mer random dsDNA library, 0.1% formaldehyde crosslink after washing; high values mean tight binding
[1] = target: T1, FEV (Homo sapiens, UniProt Q99581 1-238); conditions: protein: recombinant; tags: N-terminal GST; dsDNA, one strand shown
T1 sequence: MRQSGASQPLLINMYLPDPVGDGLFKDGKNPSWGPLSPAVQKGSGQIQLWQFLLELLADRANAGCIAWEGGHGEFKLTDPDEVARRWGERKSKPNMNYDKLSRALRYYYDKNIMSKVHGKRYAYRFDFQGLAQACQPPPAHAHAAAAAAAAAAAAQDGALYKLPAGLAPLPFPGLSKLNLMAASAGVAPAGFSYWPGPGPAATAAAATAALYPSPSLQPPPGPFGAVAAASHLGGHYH
Summary of the method: (§1)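 Sequencing on an Illumina NextSeq500 followed washing, crosslinking with 0.1% formaldehyde, proximity ligation (BsaI/T4 ligase, 1 h, 37 °C) and PCR amplification of pools that had been incubated for 30 min at room temperature with 200 nmole of a random double-stranded 16-mer DNA library in Tris/NaCl/DTT/glycerol buffer. Each pool held DNA-barcoded human transcription factors, expressed in yeast as GST fusions and captured on glutathione beads, plus a tag-only sample. Binding signal is a hexamer's read frequency for a factor divided by its frequency in the tag-only sample.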

[2] = target: ETV5 (Homo sapiens, UniProt P41161 1-510); conditions: protein: recombinant; tags: N-terminal GST; dsDNA, one strand shown
Summary of the method: as §1

[3] = target: HSF1 (Homo sapiens, UniProt Q00613 1-529); conditions: protein: recombinant; tags: N-terminal GST; chain copies: 3; dsDNA, one strand shown
Summary of the method: as §1

[4] = target: T2, SPIC (Homo sapiens, UniProt Q8N5J4 1-248); conditions: protein: recombinant; tags: N-terminal GST; dsDNA, one strand shown
T2 sequence: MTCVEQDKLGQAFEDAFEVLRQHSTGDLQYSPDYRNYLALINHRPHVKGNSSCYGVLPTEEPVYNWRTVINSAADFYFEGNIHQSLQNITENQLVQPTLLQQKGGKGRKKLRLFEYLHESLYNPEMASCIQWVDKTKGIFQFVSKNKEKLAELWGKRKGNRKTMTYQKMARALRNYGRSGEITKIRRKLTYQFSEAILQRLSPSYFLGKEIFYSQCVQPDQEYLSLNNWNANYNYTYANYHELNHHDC
Summary of the method: as §1

[5] = target: ELF4 (Homo sapiens, UniProt Q99607 1-663); conditions: protein: recombinant; tags: N-terminal GST; dsDNA, one strand shown
Summary of the method: as §1

[6] = target: T3, ELK4 (Homo sapiens, UniProt P28324-2 1-405); conditions: protein: recombinant; tags: N-terminal GST; dsDNA, one strand shown
T3 sequence: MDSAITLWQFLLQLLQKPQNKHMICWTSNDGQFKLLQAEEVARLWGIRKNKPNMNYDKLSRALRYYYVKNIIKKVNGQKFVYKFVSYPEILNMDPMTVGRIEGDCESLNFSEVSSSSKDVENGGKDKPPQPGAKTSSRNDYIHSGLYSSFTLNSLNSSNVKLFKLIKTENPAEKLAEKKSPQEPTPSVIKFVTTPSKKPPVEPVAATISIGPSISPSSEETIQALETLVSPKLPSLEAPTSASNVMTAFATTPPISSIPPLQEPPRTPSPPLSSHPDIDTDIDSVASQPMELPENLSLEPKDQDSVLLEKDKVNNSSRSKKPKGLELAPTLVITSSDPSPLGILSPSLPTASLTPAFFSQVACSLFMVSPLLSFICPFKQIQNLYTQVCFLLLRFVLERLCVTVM
Summary of the method: as §1

[7] = target: T4, ETV2 (Homo sapiens, UniProt O00321 1-342); conditions: protein: recombinant; tags: N-terminal GST; dsDNA, one strand shown
T4 sequence: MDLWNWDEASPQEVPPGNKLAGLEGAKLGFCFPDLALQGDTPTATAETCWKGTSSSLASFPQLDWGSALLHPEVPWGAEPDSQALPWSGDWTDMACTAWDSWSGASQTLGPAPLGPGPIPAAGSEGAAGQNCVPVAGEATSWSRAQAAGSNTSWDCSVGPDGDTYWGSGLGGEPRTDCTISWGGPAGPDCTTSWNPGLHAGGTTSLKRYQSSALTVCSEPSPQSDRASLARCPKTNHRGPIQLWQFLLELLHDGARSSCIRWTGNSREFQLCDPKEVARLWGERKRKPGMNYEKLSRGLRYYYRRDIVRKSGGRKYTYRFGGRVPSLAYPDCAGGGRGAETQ
Summary of the method: as §1

[8] = target: T5, ELF3 (Homo sapiens, UniProt P78545 1-371); conditions: protein: recombinant; tags: N-terminal GST; dsDNA, one strand shown
T5 sequence: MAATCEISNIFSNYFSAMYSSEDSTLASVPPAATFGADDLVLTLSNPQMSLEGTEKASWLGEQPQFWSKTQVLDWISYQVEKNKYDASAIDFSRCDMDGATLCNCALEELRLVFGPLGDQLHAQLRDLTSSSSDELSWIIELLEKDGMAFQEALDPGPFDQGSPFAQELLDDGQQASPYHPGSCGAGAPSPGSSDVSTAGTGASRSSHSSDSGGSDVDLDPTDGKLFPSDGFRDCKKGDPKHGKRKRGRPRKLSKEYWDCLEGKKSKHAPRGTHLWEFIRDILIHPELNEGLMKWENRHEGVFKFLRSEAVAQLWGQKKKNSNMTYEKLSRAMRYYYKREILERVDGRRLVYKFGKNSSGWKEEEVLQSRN
Summary of the method: as §1

[9] = target: CRX (Homo sapiens, UniProt O43186 1-299); conditions: protein: recombinant; tags: N-terminal GST; dsDNA, one strand shown
Summary of the method: as §1

[10] = target: ETV1 (Homo sapiens, UniProt P50549 1-477); conditions: protein: recombinant; tags: N-terminal GST; dsDNA, one strand shown
Summary of the method: as §1

[11] = target: T6, ERF (Homo sapiens, UniProt P50548 1-548); conditions: protein: recombinant; tags: N-terminal GST; dsDNA, one strand shown
T6 sequence: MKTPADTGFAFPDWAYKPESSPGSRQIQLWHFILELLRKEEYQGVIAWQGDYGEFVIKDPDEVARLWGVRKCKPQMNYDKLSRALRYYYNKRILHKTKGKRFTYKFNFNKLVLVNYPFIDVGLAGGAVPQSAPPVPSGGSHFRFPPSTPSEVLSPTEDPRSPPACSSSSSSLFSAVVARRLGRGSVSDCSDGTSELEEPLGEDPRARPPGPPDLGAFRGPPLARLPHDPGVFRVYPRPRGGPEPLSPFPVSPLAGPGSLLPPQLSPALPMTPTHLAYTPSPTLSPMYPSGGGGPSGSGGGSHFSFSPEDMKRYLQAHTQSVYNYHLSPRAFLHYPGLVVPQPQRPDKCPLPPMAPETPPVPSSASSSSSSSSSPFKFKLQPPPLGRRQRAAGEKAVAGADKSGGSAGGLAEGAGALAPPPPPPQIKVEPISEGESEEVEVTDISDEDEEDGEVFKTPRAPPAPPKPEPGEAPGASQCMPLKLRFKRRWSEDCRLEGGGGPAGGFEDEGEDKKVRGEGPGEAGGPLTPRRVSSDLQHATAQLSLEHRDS
Summary of the method: as §1

[12] = target: T7, ETV3L (Homo sapiens, UniProt Q6ZN32 1-361); conditions: protein: recombinant; tags: N-terminal GST; dsDNA, one strand shown
T7 sequence: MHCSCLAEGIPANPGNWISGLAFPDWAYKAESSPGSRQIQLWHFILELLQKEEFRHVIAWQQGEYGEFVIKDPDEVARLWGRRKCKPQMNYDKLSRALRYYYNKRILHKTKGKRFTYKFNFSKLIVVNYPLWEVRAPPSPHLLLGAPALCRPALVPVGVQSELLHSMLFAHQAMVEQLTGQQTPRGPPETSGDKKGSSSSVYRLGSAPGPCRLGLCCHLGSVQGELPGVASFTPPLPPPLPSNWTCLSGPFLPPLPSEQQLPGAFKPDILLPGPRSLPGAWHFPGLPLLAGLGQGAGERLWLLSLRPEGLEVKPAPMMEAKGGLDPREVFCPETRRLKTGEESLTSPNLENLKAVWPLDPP
Summary of the method: as §1

[13] = target: T8, ETS2 (Homo sapiens, UniProt P15036 1-469); conditions: protein: recombinant; tags: N-terminal GST; dsDNA, one strand shown
T8 sequence: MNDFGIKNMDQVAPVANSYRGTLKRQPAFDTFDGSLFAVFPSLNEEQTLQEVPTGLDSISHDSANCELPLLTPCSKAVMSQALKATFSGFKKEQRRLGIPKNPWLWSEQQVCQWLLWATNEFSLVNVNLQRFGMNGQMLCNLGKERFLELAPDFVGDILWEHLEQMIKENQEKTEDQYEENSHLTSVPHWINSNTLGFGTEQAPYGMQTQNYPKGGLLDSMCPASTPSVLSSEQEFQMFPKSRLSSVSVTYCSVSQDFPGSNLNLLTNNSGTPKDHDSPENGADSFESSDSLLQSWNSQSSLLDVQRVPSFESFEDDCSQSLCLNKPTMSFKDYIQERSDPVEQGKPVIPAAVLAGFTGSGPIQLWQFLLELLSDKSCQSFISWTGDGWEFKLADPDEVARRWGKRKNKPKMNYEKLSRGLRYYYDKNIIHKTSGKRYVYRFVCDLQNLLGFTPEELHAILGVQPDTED
Summary of the method: as §1

[14] = target: T9, SPDEF (Homo sapiens, UniProt O95238 1-335); conditions: protein: recombinant; tags: N-terminal GST; dsDNA, one strand shown
T9 sequence: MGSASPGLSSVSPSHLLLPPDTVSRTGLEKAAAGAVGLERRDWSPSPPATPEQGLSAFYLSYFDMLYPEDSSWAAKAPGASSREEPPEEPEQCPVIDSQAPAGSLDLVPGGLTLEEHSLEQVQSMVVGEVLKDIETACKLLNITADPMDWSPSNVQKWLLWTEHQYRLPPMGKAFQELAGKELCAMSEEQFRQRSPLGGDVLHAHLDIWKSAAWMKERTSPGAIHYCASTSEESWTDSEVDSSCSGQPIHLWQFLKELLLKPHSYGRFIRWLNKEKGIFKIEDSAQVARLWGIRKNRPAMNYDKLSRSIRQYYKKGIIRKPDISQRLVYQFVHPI
Summary of the method: as §1

[15] = target: T10, ETV7 (Homo sapiens, UniProt Q9Y603 1-341); conditions: protein: recombinant; tags: N-terminal GST; dsDNA, one strand shown
T10 sequence: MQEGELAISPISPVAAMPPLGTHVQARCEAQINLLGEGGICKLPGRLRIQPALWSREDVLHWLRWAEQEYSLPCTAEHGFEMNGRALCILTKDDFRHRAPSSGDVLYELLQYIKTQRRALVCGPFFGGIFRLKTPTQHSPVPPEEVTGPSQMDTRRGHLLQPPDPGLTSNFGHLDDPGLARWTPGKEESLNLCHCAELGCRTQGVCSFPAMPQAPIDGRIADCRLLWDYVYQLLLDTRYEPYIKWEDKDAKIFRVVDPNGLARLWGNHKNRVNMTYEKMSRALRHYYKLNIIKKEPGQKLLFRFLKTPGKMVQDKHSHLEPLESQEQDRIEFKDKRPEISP
Summary of the method: as §1

[16] = target: T11, ELF5 (Homo sapiens, UniProt Q9UKW6-2 1-255); conditions: protein: recombinant; tags: N-terminal GST; dsDNA, one strand shown
T11 sequence: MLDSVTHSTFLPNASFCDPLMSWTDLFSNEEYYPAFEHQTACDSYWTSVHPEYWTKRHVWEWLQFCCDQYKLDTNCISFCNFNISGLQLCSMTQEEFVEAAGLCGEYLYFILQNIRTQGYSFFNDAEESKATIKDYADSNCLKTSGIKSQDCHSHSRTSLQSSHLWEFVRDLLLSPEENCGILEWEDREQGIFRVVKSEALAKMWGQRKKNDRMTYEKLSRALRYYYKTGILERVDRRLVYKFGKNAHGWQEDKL
Summary of the method: as §1

[17] = target: T12, ETV3 (Homo sapiens, UniProt P41162-2 1-143); conditions: protein: recombinant; tags: N-terminal GST; dsDNA, one strand shown
T12 sequence: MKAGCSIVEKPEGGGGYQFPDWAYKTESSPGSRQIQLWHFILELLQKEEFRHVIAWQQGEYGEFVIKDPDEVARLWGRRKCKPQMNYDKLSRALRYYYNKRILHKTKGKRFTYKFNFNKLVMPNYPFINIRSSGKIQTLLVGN
Summary of the method: as §1

[18] = target: ETV6 (Homo sapiens, UniProt P41212 1-452); conditions: protein: recombinant; tags: N-terminal GST; dsDNA, one strand shown
Summary of the method: as §1

Chain of HSF1 (Q00613 whole entry): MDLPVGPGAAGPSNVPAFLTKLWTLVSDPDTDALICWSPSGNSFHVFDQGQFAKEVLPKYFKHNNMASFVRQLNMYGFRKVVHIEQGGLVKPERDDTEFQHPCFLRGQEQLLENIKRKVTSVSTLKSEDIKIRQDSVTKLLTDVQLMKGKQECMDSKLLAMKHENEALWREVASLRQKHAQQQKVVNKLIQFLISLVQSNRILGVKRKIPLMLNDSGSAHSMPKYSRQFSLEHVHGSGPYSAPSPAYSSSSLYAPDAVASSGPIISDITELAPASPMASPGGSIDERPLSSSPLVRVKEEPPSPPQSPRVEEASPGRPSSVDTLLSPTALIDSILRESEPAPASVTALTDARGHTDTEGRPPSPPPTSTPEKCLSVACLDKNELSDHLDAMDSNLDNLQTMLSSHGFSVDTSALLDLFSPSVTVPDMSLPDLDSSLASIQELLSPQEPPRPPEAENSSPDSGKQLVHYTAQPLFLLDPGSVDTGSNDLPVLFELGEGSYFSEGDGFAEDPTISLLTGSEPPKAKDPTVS
Chain of ETV5 (P41161 whole entry): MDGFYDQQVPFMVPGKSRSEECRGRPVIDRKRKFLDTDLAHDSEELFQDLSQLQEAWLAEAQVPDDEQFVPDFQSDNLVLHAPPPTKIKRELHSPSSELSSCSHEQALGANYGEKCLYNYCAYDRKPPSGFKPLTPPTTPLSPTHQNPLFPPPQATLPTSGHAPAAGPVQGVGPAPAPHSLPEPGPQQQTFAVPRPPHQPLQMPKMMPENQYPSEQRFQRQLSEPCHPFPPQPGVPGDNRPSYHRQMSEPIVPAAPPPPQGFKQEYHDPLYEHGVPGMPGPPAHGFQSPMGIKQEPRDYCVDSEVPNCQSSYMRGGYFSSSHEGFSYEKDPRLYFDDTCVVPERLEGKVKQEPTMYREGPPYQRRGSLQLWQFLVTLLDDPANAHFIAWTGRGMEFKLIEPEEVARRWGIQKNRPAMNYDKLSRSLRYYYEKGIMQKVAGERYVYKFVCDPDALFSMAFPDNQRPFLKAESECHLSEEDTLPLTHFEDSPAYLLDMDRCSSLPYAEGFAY
Chain of CRX (O43186 whole entry): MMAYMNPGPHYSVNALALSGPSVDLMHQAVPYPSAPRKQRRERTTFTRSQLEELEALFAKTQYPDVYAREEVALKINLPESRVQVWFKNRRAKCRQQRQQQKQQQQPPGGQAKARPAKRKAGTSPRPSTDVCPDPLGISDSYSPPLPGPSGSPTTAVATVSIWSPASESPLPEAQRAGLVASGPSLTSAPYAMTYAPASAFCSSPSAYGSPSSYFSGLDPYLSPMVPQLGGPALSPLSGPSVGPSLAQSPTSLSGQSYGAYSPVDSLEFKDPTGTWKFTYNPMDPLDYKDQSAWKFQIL
Chain of ETV1 (P50549 whole entry): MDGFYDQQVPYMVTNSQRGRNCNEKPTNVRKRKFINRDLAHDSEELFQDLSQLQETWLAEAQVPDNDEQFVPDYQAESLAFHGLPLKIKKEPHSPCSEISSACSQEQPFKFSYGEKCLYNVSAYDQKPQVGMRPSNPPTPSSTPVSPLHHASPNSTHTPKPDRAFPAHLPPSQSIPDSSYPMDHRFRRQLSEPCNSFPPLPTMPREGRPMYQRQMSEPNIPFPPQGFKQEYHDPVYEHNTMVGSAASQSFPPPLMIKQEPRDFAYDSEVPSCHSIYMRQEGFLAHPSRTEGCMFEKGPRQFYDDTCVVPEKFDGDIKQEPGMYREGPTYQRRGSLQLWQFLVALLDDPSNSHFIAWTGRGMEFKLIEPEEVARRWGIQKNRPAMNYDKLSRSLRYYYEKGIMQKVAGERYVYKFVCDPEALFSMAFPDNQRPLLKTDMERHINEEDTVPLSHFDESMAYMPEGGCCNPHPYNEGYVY
Chain of ELF4 (Q99607 whole entry): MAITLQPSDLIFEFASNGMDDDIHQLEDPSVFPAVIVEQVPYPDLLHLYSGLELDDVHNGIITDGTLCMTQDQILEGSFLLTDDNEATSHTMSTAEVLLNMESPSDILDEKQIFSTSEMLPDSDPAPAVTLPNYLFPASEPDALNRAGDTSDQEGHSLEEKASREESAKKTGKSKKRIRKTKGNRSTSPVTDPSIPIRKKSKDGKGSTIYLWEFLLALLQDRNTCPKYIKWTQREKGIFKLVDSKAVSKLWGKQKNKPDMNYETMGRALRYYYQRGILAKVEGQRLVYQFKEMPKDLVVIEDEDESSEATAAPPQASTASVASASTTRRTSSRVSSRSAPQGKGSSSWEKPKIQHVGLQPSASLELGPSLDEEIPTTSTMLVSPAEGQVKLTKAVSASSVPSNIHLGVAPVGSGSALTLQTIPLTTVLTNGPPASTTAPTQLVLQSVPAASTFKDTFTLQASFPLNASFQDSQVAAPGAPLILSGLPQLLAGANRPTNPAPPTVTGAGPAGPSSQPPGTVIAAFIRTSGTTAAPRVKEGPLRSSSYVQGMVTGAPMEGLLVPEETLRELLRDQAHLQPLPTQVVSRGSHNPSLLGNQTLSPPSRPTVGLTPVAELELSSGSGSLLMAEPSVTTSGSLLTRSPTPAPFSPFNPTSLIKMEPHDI
Chain of ETV6 (P41212 whole entry): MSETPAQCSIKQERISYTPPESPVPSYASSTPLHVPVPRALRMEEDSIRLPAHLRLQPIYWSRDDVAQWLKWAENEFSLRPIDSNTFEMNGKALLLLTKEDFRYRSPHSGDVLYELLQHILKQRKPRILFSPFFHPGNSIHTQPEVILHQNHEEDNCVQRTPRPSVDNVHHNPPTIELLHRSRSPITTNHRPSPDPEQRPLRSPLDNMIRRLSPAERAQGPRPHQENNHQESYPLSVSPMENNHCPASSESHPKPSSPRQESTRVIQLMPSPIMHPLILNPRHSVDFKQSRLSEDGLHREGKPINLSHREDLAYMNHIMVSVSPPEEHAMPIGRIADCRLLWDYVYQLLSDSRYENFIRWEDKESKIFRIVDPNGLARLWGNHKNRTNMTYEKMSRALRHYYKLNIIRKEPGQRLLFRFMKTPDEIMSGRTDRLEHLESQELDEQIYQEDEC

GAAATT
binding signal [1]: 1.25 fold enrichment (6-mer frequency, TF over GST control)
binding signal [2]: 1.36 fold enrichment (6-mer frequency, TF over GST control)
binding signal [3]: 1.48 fold enrichment (6-mer frequency, TF over GST control)
binding signal [4]: 1.2 fold enrichment (6-mer frequency, TF over GST control)
binding signal [5]: 1.27 fold enrichment (6-mer frequency, TF over GST control)
binding signal [6]: 1.17 fold enrichment (6-mer frequency, TF over GST control)
binding signal [7]: 1.23 fold enrichment (6-mer frequency, TF over GST control)
binding signal [8]: 1.44 fold enrichment (6-mer frequency, TF over GST control)
binding signal [9]: 1.08 fold enrichment (6-mer frequency, TF over GST control)
binding signal [10]: 1.28 fold enrichment (6-mer frequency, TF over GST control)
binding signal [11]: 1.36 fold enrichment (6-mer frequency, TF over GST control)
binding signal [12]: 1.34 fold enrichment (6-mer frequency, TF over GST control)
binding signal [13]: 1.35 fold enrichment (6-mer frequency, TF over GST control)
binding signal [14]: 1.25 fold enrichment (6-mer frequency, TF over GST control)
binding signal [15]: 1.2 fold enrichment (6-mer frequency, TF over GST control)
binding signal [16]: 1.51 fold enrichment (6-mer frequency, TF over GST control)
binding signal [17]: 1.32 fold enrichment (6-mer frequency, TF over GST control)
binding signal [18]: 1.41 fold enrichment (6-mer frequency, TF over GST control)
